Outcome data for 40 compounds are collected here from PubChem BioAssay (EPA / NIEHS).

Inconclusive results are not listed. The source made the active and inactive calls. How the source made its calls: active means hit-call score of the fitted dose curve at least 0.9, where 1 is the maximum; inconclusive means response in the unintended direction; inactive means score below 0.9.

The nature of this experiment: Tanguay_ZF_120hpf_NC_legacy: (Legacy) Oregon State University Tanguay Lab 120 Hour Post-fertilization zebrafish Assay for Notochord and Tail Malformation (AID 2283656). The procedure:
Tanguay_ZF_120hpf_legacy is a whole embryo, multiplexed endpoint assay using zebrafish larvae exposed for 120 hours post fertilization on a 96-well plate.Tanguay_ZF_120hpf_NC_legacy is one of one assay component(s) measured or calculated from the Tanguay_ZF_120hpf_legacy assay. It is designed to make measurements of zebrafish development as detected with brightfield microscopy of developing zebrafish embryos.Data from the assay component Tanguay_ZF_120hpf_NC_legacy was analyzed into 1 assay endpoints. This assay endpoint, Tanguay_ZF_120hpf_NC_legacy, was analyzed in the positive analysis fitting direction relative to DMSO as the negative control and baseline of activity. Using a type of morphology reporter, gain-of-signal activity can be used to understand changes in developmentals as they relate to the whole embryo. To generalize the intended target to other relatable targets, this assay endpoint is annotated to the zebrafish development intended target family, where the subfamily is embryonic notochord morphogenesis.
Zebrafish husbandry: Tropical 5D wild-type adult zebrafish were housed in at an approximate density of 1000 per 100 gallon tank at the Sinnhuber Aquatic Research Laboratory, Oregon State University, Corvallis, OR. Each tank was kept at standard laboratory conditions of 28C on a 14-h light/10-h dark photoperiod in fish water consisting of reverse osmosis water supplemented with a commercially available salt (Instant Ocean). Spawning funnels were placed into the tanks the night prior, and embryos were collected and staged. To increase bioavailability, the chorion was enzymatically removed using pronase (63.6mg/ml, >/= 3.5U/mg, Sigma-Aldrich: P5147) at 4 hours post fertilization (hpf) using a custom automated dechorionator.Chemical exposures: Six hpf dechorionated embryos were placed 1 embryo per well in a 96-well plate prefilled with 90 ul of EM using automated embryo placement systems (AEPS). Ten microliters of each row of dilution plate 2 was added to 2 exposure plates. The final DMSO concentration used was 0.64% (vol/vol). Thirty-two embryos were also exposed to 5uM trimethyltin chloride (positive control). Plates were sealed to prevent evaporation and foil covered to reduce light exposure and kept in a 28C incubator. Embryos were statically exposed until 120 hpf. At 24 hpf, embryos were assessed for photomotor response using a custom photomotor response analysis tool (PRAT) and for developmental toxicity endpoints (MO24: mortality at 24 hpf, DP: developmental progression, SM: spontaneous movement, and NC: notochord distortion). At 120 hpf, locomotor activity was measured using Viewpoint Zebralab and assessed for 18 endpoints. Zebrafish acquisition and analysis program (ZAAP), a custom program designed to inventory, acquire, and manage zebrafish data, was used to collect developmental endpoints as either present or absent (i.e., binary responses were recorded). If mortality occurred for an embryo (at either 24 or 120 hpf), the non-mortality endpoints were not measured.
On to `CC(C)CC(C)(O)C#CC(C)(O)CC(C)C` (stereo not given), for which the compound was classed as inactive. `CC(C)=CCCC(C)=CC=O`: the call was inactive. The same measure for `Nc1ccc(Nc2ccccc2)cc1`: “inactive”; for `CCCCCCCCCCCCCCCO`: “inactive”; for `O=C(O)CC(O)C(=O)O` (stereo not given): “inactive”.

Turning to `CC1=CC(=O)CC(C)(C)C1`, the result was inactive. In the case of `CC(=O)OC[C@H]1O[C@@](COC(C)=O)(O[C@H]2O[C@H](COC(C)=O)[C@@H](OC(C)=O)[C@H](OC(C)=O)[C@H]2OC(C)=O)[C@@H](OC(C)=O)[C@@H]1OC(C)=O`, the result was inactive. As to `CCOCCOCCOCCO`, the call was inactive. The same measure for `CN(C)c1ccc(N=NS(=O)(=O)O)cc1`: “inactive”. For `CC(C)=CCC/C(C)=C\CO`, the call was inactive.

On to `Cc1[nH]cnc1C[C@H]1CCc2c(C)c3ccccc3n2C1=O`, for which the compound was called inactive.

On to `Oc1ccc2c(c1)-c1ccccc1C2`, for which the result was inactive. Take `CCCCCCc1ccc(O)cc1O`: the compound was classed as inactive.

As to `CC(C)CCCCCCCOC(=O)CCCCC(=O)OCCCCCCCC(C)C`, the compound was called inactive. The same measure for `Cc1ccc(C)c(O)c1`: “inactive”; for `C[C@](N)(Cc1ccc(O)c(O)c1)C(=O)O`: “inactive”; for `CCc1cc(SCc2sc(-c3ccc(C(F)(F)F)cc3)nc2CN2CCN(c3ccc(OC)cc3)CC2)ccc1OCC(=O)O`: “inactive”. In the case of `O=C1CCC(N2C(=O)c3ccccc3C2=O)C(=O)N1` (stereo not given), the compound was classed as inactive. Consider `O=P(OC(CCl)CCl)(OC(CCl)CCl)OC(CCl)CCl`, for which the compound was classed as inactive. `O=C(O)c1cccc(N(Cc2cccnc2)c2ccc(OC(F)F)c(OC(F)F)c2)c1`: the result was inactive. For `CC(C)=CCCC(C)CCO` (stereo not given), the result was inactive.

For `CC(C)=CCC/C(C)=C/CO`, the compound was called inactive. To `CC1(C)C(=O)N(Br)C(=O)N1Br` belongs “inactive”; to `Cn1c(=O)c2c(ncn2C)n(C)c1=O`, “inactive”. To `CC(=O)OCCC(C)C` belongs “inactive”. For `O=C1CCCCCN1`, the compound was called inactive. To `COC(=O)CC(=O)OC` belongs “inactive”; to `CCOCCO`, “inactive”. `CCOC(=O)c1ccc(C2CCC(NC[C@H](O)COc3ccc(O)c(NS(C)(=O)=O)c3)CC2)cc1` (stereo not given in full): the result was inactive. In the case of `CCCCC(CC)COC(=O)c1ccc(C(=O)OCC(CC)CCCC)cc1` (stereo not given), the call was inactive. Turning to `Cn1c(=O)cc(Oc2ccc(F)cc2F)c2cnc(NCC(C)(C)O)nc21`, the call was inactive. As for `O=C(O)c1cc(N=Nc2ccc(S(=O)(=O)Nc3ccccn3)cc2)ccc1O`, the compound was classed as inactive. Turning to `COc1cccc(-c2ccc(/C=C\CN3CCCCCC3)cc2Cl)c1`, the outcome was inactive. To `CC(C)CCCCCCOC(=O)c1ccc(C(=O)OCCCCCCC(C)C)c(C(=O)OCCCCCCC(C)C)c1` belongs “inactive”; to `C=CC(=C)CCC=C(C)C`, “inactive”. `CCCN(C1CCN(C(=O)C2CCNCC2)CC1)[C@@H]1CCc2ccc(OC)cc2C1`: the compound was classed as inactive. As to `CCn1nc(Cc2ccccc2)cc1C1CCN(C[C@H]2C[C@H](N(C)[C@@H](C(=O)O)C(C)C)C[C@@H]2c2cccc(F)c2)CC1`, the compound was called inactive.

Turning to `Cn1cnc([N+](=O)[O-])c1Sc1ncnc2nc[nH]c12`, the compound was called inactive.

With `CC[C@H]1CC[C@H](NCc2cc3c(cc2OC)[C@H]2C[C@H]2C(=O)N3C)[C@H](c2ccccc2)N1`, the call was inactive. For `CNS(=O)(=O)c1cc(C(=O)N2CCC(CCN3C4CCC3CC(n3c(C)nc5ccccc53)C4)(c3cccc(F)c3)CC2)c(Cl)cc1F` (stereo not given), the compound was called inactive.
